CF NFkB block: inhibitors of PAF-induced NF-kB signaling, primary screen, cell-based, GFP fluorescence, uHTS; KKLEB NF-kB-GFP reporter, GFP fluorescence overnight; inhibition, % at 5 µM; hit rate 0.86% among 360,000;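 active means at least 50% inhibition at 5 µM, scaled per plate between neutral and stimulator controls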;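 further: PAF is a Pseudomonas aeruginosa culture filtrate used as stimulus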
Peg3 promoter: Peg3 promoter-driven luciferase inhibitors, primary screen, cell-based, HeLa, luciferase luminescence; hit rate 1.7% among 360,000; inhibition, % at 20 µM; HeLa PEG-Prom luciferase reporter, overnight;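 active means inhibition of at least 50% at 20 µM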
HIF-2a block: HIF-2a reporter inhibitors, primary screen, luminescence, 786-0 RCC cells; hit rate 0.72% among 360,000; inhibition, % at 18.8 µM; 786-0 RCC cells HIF-2a reporter, luciferase luminescence, overnight;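 active means inhibition of the luminescence signal of 40% or more relative to plate controls, in a single-dose primary screen at 18.75 µM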
TROY signal inh: inhibitors of TROY-driven NF-kB signaling, primary screen, Q293 LMP1-TROYcd cells, NF-kB luciferase, uHTS; hit rate 0.98% among 360,000; inhibition, % at 10 µM; Q293 LMP1-TROYcd NF-kB luciferase reporter, 4 h; AID 1347056, 2019;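 active means compounds whose plate-normalised and pattern-corrected inhibition of the luciferase reporter signal at the single screening dose is 50% or more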
TWEAK Fn14 block: inhibitors of TWEAK-Fn14 signaling, primary screen, luciferase reporter cells, uHTS | TWEAK-stimulated Fn14 reporter cells, luciferase luminescence, 8 h | inhibition, % at 10 µM | hit rate 2% among 360,000 | AID 1159606, 2016; in the data active means inhibition above about 50%
KKLEB tox: cytotoxicity in KKLEB CF airway cells, primary screen, cytotoxicity control for CF NF-kB inhibitor project, cell-based, uHTS, fluorescence assay plates | activity change (cytotoxicity), % at 5 µM | hit rate 0.36% among 360,000 | KKLEB CF airway cells viability, ATPlite luminescence, overnight; stronger effect = lower value; cells stimulated with P. aeruginosa culture filtrate;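 active means corrected activity change at or below -50% at 5 µM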
Numbers stand for hits; i = inactive; nt = not tested or not shown; ! = not confirmed by another sample. Only some compounds are listed: those with a hit (about 3.9% of all), similar ones and a draw of the others.

SMILES	CF NFkB block	Peg3 promoter	HIF-2a block	TROY signal inh	TWEAK Fn14 block	KKLEB tox
O=C(COC(=O)c1cc([N+](=O)[O-])ccc1N1CCOCC1)c1ccc(F)cc1	i	i	i	i	i	i
CSc1ccccc1C(=O)NCc1ccc(F)cc1	i	i	i	i	i	i
CN(C)CCOc1ccc(-c2c(-c3ccccc3)sc3ccccc23)cc1	82.3	100.2	i	i	i	-89.2
CCOc1cc2c3c(c1)C(C)=CC(C)(C)N3C(=O)C2=O	i	i	i	i	i	i
COc1ccc(C2(C(=O)Nc3ccc(C(=O)N4CCOCC4)cc3)CCOCC2)cc1	i	i	i	i	i	i
CCn1c(/C=C/c2cc(Br)ccc2O)nc2ccccc2c1=O	i	68	i	i	63	i
CC(C)C(CCNCc1ccccn1)c1ccc(Cl)cc1 (centres undefined)	i	i	i	i	i	i
Cc1ccc(Cl)cc1N(CC(=O)NCc1ccc2c(c1)OCO2)S(C)(=O)=O	i	i	i	i	i	i
Cc1ccc(NC(=O)c2ccc3c(c2)OCCO3)nc1	i	i	i	i	62	i
COCCNC(=O)CCn1nc(-c2ccc(Cl)cc2)c2ccccc2c1=O	i	i	i	i	i	i
COc1ccc(NC(=O)Cc2coc3cc(C)c(C(C)C)cc23)cc1S(=O)(=O)N1CCOCC1	i	i	i	i	53	i
Cc1cc(C)c(S(=O)(=O)N2CCN(C(=O)c3cc(=O)[nH]c4ccccc34)CC2)c(C)c1	i	i	i	i	i	i
O=C1Nc2ccc(Br)cc2/C1=C/C(=O)c1ccccc1	i	98	i	i	55	i
O=C(Nc1cccc(O)c1)c1noc2c1CCCCC2	i	i	i	59	81	i
NC(=S)N=Nc1c(O)n(CCCl)c2ccc(Br)cc12	i	i	i	i	i	i
COc1ccccc1C(=O)NCCC(=O)NCCC12CC3CC(CC(C3)C1)C2	i	i	i	i	i	i
COCc1cc(=O)[nH]c(SCCS(=O)(=O)c2ccc(C)cc2)n1	i	i	i	i	i	i
O=C(Nc1ccc2c(c1)OCCO2)C(c1cc2ccccc2o1)N1CCN(c2ccc(F)cc2)CC1 (centres undefined)	i	i	i	85	85	i
CCCS(=O)(=O)c1nnnn1-c1cccc(OC)c1	90	102	i	52	69	i
C=CCOc1ccc2nc(NC(=O)OC)[nH]c2c1	i	i	i	i	i	i
Fc1ccccc1-c1nc(NC2CCCC2)c2ccccc2n1	i	i	i	i	i	i
Cc1cc(Br)cn2c(Cc3ccccc3)c(-c3ccco3)nc12	i	i	i	i	84.6	i
O=[N+]([O-])c1ccccc1CN1CCN(Cc2ccc3ccccc3c2)CC1	i	i	i	i	64.7	i
CC(=O)N1c2ccccc2NC2=C(C(=O)CCC2)C1c1cccnc1 (centres undefined)	i	i	i	i	i	i
O=C(Nc1ccccc1-c1ccccc1)c1ccccc1	i	i	i	i	62	i
SMILES	CF NFkB block	Peg3 promoter	HIF-2a block	TROY signal inh	TWEAK Fn14 block	KKLEB tox
O=C(CSc1nc2ccccc2s1)N/N=C/c1ccccc1C(=O)O	i	i	i	82	89	i
CC(Sc1nnc(C2CC2)n1C1CC1)C(=O)c1ccc(Br)cc1 (centres undefined)	i	i	i	i	i	i
Cc1cc(C)c2nc(N3CCC(C(=O)NCCCN4CCCCC4)CC3)sc2c1	i	70	i	i	i	i
CC(=O)Nc1ccc(NC(=O)C2CC(=O)N(c3cccc(C)c3C)C2)cc1 (centres undefined)	i	i	i	i	i	i
O=C(C=Cc1cccnc1)c1ccccc1	i	79	i	i	i	i
Cc1cc(C(=O)N2CCCc3ccccc32)no1	i	i	i	i	i	i
COC(=O)CSc1nc(N)c2c3c(sc2n1)C(c1ccccc1)SC(c1ccccc1)C3 (centres undefined)	i	i	88.0	i	i	i
COC(=O)/C=c1\[nH]c2nnc(C)n2c1=O	i	i	i	50	i	i
Cc1occc1C(=O)N/N=C/C=C/c1ccc(N(C)C)cc1	i	i	i	i	i	i
Cc1ccc2c(c1)C(=O)C(=O)N2CC1COc2ccccc2O1 (centres undefined)	i	i	i	i	i	i
CC(=O)c1cc(C#N)c(Oc2ccc(Cl)cc2Cl)nc1C	i	i	i	i	i	i
c1ccc(OCCn2cnc3ccccc32)cc1	i	i	i	i	i	i
Cc1ccc(C(C(=O)Nc2ccc(C(C)C)cc2)N(C)C(=O)c2ccc(=O)[nH]c2)cc1 (centres undefined)	i	i	i	i	i	i
O=C(CCSc1nc(-c2ccco2)cc(C(F)(F)F)n1)NCC1CCCO1 (centres undefined)	i	i	i	nt	i	i
S=C(NCCC(c1ccccc1)c1ccccc1)Nc1cccc(Cl)c1	i	i	i	62	i	i
Cc1ccc(NS(=O)(=O)c2c(C)[nH]c(=O)[nH]c2=O)c(Br)c1	i	i	i	i	i	i
Cc1ccc(NC(=O)CSc2nc3ccccc3c(=O)n2Cc2cccs2)cc1	i	i	i	i	i	-52
C#CCCc1ccccc1/C=[N+](/C)[O-]	i	i	i	i	51	i
C/C(=N\NC(=O)c1ccc(CSc2nc(C)cc(C)n2)cc1)c1ccco1	90	i	i	i	i	-95
COc1cccc(-c2nn(C)c3sc(C(=O)N4CCN(c5ccccn5)CC4)cc23)c1	i	56.5	i	61.8	68.7	i
CCCCCCCC(=O)NC1=NC(=O)C(C)(C)S1	i	i	i	i	i	i
CN(C)CCCNc1cc(O)c2ncccc2c1	i	81	i	i	i	i
CNc1nc2cc([N+](=O)[O-])c([N+](=O)[O-])cc2nc1NC	i	i	i	i	51	i
N#Cc1cccc(NC(=O)CSc2cccc[n+]2[O-])c1	i	i	i	i	i	i
O=S(=O)(NCCN1CCOCC1)c1ccc(F)c(Cl)c1	i	i	i	i	i	i

Bioassay records: PubChem, Sanford-Burnham Center for Chemical Genomics
